Test systems include SK-MEL-2 melanoma; EKVX NSCLC; SN12C renal; UO-31 renal; TK-10 renal; ACHN renal; CAKI-1 renal; A498 renal; MOLT-4 leukemia; RPMI-8226 leukemia; OVCAR-8 ovarian; OVCAR-5 ovarian; OVCAR-4 ovarian; SK-OV-3 ovarian; IGROV1 ovarian; OVCAR-3 ovarian; HS 578T breast; NCI/ADR-RES ovarian; SR leukemia.
Common to all, as to assay: NCI-60 one-dose screen, 48 h (100 = growth as untreated, 0 = no growth, -100 = all killed)
Common to all, as to settings: 10 µM

Compounds without any hit were thinned out: in the full panel of roughly 83,000, 20% have a hit.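 Interpretation: 100, growth as untreated; towards 0, rising growth inhibition; 0, no net growth; 0 to -100, cell death. Compounds scoring below 10 were considered active.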 Unmarked numbers belong to inactive results. Calls of active or inactive are those of the source.

Regarding `CCC(C)[C@H](NC(C)=O)C(=O)N[C@@H](CCCNC(=N)N)C(=O)N[C@@H](CCCCN)C(=O)N[C@@H](CC1CCC(O)CC1)C(=O)NC(C(=O)N[C@@H](CCSC)C(=O)N[C@@H](CCCNC(=N)N)C(=O)N[C@@]1(C)CCC/C=C\CCC[C@@](C)(C(=O)NC(C(=O)N[C@@H](CCC(=O)O)C(=O)N[C@@H](CC(C)C)C(=O)N[C@H](C(=O)N[C@@H](CCC(=O)O)C(N)=O)C(C)C)[C@@H](C)O)NC(=O)[C@H](CCC(N)=O)NC(=O)[C@H](CC(C)C)NC(=O)[C@H](CC(C)C)NC1=O)[C@@H](C)O` (stereo partly drawn), the growth with SK-MEL-2 melanoma is 100%; in the assay with EKVX NSCLC, 99.5%; in the assay with SN12C renal it was 93.2%; in the assay with UO-31 renal it was 106%; with TK-10 renal it was 96.4%; with ACHN renal it was 106%. Further, the growth in the assay with CAKI-1 renal is 99.4%; with A498 renal, 120%; with MOLT-4 leukemia it was 97.3%; with RPMI-8226 leukemia, 95%; in the assay with OVCAR-8 ovarian, 98.4%; in the assay on OVCAR-5 ovarian, 115%. For the same compound, the growth with OVCAR-4 ovarian was 100%; with SK-OV-3 ovarian, 98.4%; in the assay with IGROV1 ovarian, 100%; with OVCAR-3 ovarian, 104%; in the assay with HS 578T breast, -7.65% (active); with NCI/ADR-RES ovarian, 108%.

In the case of `CC(C)(C)OC(=O)CC(S(=O)(=O)c1ccccc1)S(=O)(=O)c1ccccc1`, the growth in the assay on SK-MEL-2 melanoma is 114%; in the assay with EKVX NSCLC, 112%; with SN12C renal, 96.1%; in the assay on UO-31 renal it was 61.4%; with TK-10 renal it was 21.4%; in the assay on ACHN renal, 17.8%. In addition, the growth was 90.6% in the assay on CAKI-1 renal; 102% in the assay with A498 renal; 82.7% in the assay on MOLT-4 leukemia; 77.9% with SR leukemia; 99.3% with RPMI-8226 leukemia; 98.8% with OVCAR-5 ovarian. Further, the growth is 101% in the assay on SK-OV-3 ovarian; 114% in the assay with IGROV1 ovarian; 48.3% with OVCAR-3 ovarian; 102% in the assay on HS 578T breast; 107% in the assay with NCI/ADR-RES ovarian.

For `Cc1noc(C)c1CSc1ccccc1C(=O)N1CCN(c2cccc(C(F)(F)F)c2)CC1`, the growth in the assay with SK-MEL-2 melanoma was 85.1%; in the assay with EKVX NSCLC, 66.7%; in the assay on SN12C renal, 80.2%; in the assay on UO-31 renal it was 67.5%; in the assay on TK-10 renal, 91.3%; with ACHN renal, 84.9%. Besides, the growth was 68.8% in the assay on CAKI-1 renal; 77.5% with A498 renal; 67.6% with MOLT-4 leukemia; 39% in the assay on SR leukemia; 54.3% in the assay with RPMI-8226 leukemia; 88.1% with OVCAR-5 ovarian. The growth was 67% in the assay on OVCAR-4 ovarian; 75.3% with SK-OV-3 ovarian; 83.7% with IGROV1 ovarian; 82.1% in the assay on OVCAR-3 ovarian; 90.4% in the assay with HS 578T breast; 72.3% with NCI/ADR-RES ovarian.

Regarding `Oc1ccc(-c2[nH]c3ccccc3c2-c2nc3ccccc3o2)cc1`, the growth in the assay with SK-MEL-2 melanoma is 66.9%; with EKVX NSCLC, 83%; with SN12C renal, 84.2%; with UO-31 renal, 40.9%; with TK-10 renal it was 84.8%; in the assay on ACHN renal, 51.6%. In addition, the growth with CAKI-1 renal was 64%; in the assay with A498 renal, 81.4%; in the assay on MOLT-4 leukemia it was 58.9%; in the assay on SR leukemia, 14.8%; in the assay on RPMI-8226 leukemia, 86.6%; in the assay with OVCAR-8 ovarian it was 91.9%. For the same compound, the growth in the assay with OVCAR-5 ovarian was 80.6%; in the assay with SK-OV-3 ovarian, 72.9%; in the assay with IGROV1 ovarian, 52.6%; in the assay with OVCAR-3 ovarian it was 74.1%; in the assay on HS 578T breast, 81.4%; in the assay with NCI/ADR-RES ovarian, 32.5%.

On to `CCCN(CCC)C(=O)[C@H](CC)[C@@H]1CC[C@@H](C)[C@@H]([C@H](C)[C@@H](O)[C@@H](C)C(=O)[C@H](CC)C2O[C@]3(C=C[C@@H](O)[C@]4(CC[C@@](C)([C@H]5CC[C@](O)(CC)[C@H](C)O5)O4)O3)[C@H](C)C[C@@H]2C)O1` (stereo partly drawn), for which the growth is 0.709% (active) with SK-MEL-2 melanoma; -13.6% (active) with EKVX NSCLC; 3.43% (active) in the assay on SN12C renal; -16.8% (active) with UO-31 renal; 20.7% in the assay on TK-10 renal; -2.43% (active) in the assay with ACHN renal. Further, the growth is -8.15% (active) in the assay with CAKI-1 renal; -20.3% (active) in the assay with A498 renal; 15.3% in the assay on MOLT-4 leukemia; 15.2% in the assay with SR leukemia; 15% in the assay with OVCAR-8 ovarian; 11.4% with OVCAR-5 ovarian. For the same compound, the growth in the assay with OVCAR-4 ovarian was 7.28% (active); with SK-OV-3 ovarian, 3.96% (active); in the assay with IGROV1 ovarian, 17.1%; with OVCAR-3 ovarian, 2.11% (active); in the assay with HS 578T breast, 11.7%; in the assay with NCI/ADR-RES ovarian, -11.2% (active).

On to `CCCCN(CCCC)C(=O)[C@H](CC)[C@@H]1CC[C@@H](C)[C@@H]([C@H](C)[C@@H](O)[C@@H](C)C(=O)[C@H](CC)C2O[C@]3(C=C[C@@H](O)[C@]4(CC[C@@](C)([C@H]5CC[C@](O)(CC)[C@H](C)O5)O4)O3)[C@H](C)C[C@@H]2C)O1` (stereo partly drawn), for which the growth in the assay on SK-MEL-2 melanoma was -12.4% (active); in the assay on EKVX NSCLC, -8.73% (active); in the assay with SN12C renal it was 3.56% (active); in the assay with UO-31 renal, -11.7% (active); in the assay with TK-10 renal, 18.6%; in the assay with ACHN renal it was 7.05% (active). Besides, the growth is -3.74% (active) with CAKI-1 renal; -14.6% (active) in the assay with A498 renal; 11.8% in the assay on MOLT-4 leukemia; 27% in the assay with SR leukemia; 12.5% in the assay with OVCAR-8 ovarian; 24% in the assay on OVCAR-5 ovarian. The growth was 9.88% (active) in the assay with OVCAR-4 ovarian; -8.58% (active) with SK-OV-3 ovarian; 20.1% with IGROV1 ovarian; 4.13% (active) with OVCAR-3 ovarian; 14.5% in the assay with HS 578T breast; 25.4% in the assay with NCI/ADR-RES ovarian.

Take `COc1cc(-c2nc3ccccc3o2)cc(CN2CCCCC2)c1O`: the growth in the assay on SK-MEL-2 melanoma is 89.3%; with EKVX NSCLC it was 66.5%; with SN12C renal, 62.1%; in the assay with UO-31 renal, 43.9%; in the assay on TK-10 renal, 129%; in the assay with ACHN renal, 64.8%. Also, the growth is 85.2% in the assay on CAKI-1 renal; 55.2% with A498 renal; 48.8% with MOLT-4 leukemia; 31.7% in the assay on SR leukemia; 45.1% in the assay on RPMI-8226 leukemia; 71.1% in the assay on OVCAR-8 ovarian. The growth in the assay on OVCAR-5 ovarian was 110%; in the assay on SK-OV-3 ovarian, 118%; with IGROV1 ovarian, 82.1%; with OVCAR-3 ovarian, 59%; in the assay with HS 578T breast it was 60.3%; with NCI/ADR-RES ovarian it was 79.7%.

As for `CC(C)(C)OC(=O)N1CCc2c(sc3ncnc(N/N=C/c4cccc(Br)c4)c23)C1`, the growth was 76.1% in the assay on SK-MEL-2 melanoma; 26.3% in the assay with EKVX NSCLC; 50.9% in the assay on SN12C renal; 21% in the assay on UO-31 renal; 56.3% in the assay with TK-10 renal; 33.9% in the assay with ACHN renal. Also, the growth with CAKI-1 renal was 31.4%; in the assay with A498 renal, 72.7%; in the assay on MOLT-4 leukemia, 18%; with SR leukemia, 29.4%; with OVCAR-8 ovarian, 46.6%; with OVCAR-5 ovarian, 70.5%. The growth in the assay on OVCAR-4 ovarian was 54.9%; in the assay with SK-OV-3 ovarian it was 62.2%; in the assay with IGROV1 ovarian, 43.9%; in the assay on OVCAR-3 ovarian it was 61.5%; in the assay on HS 578T breast, 71.2%; with NCI/ADR-RES ovarian it was 42.1%.
